Screening data (PubChem)
ELG1 repair inh: blocks ELG1-dependent DNA repair in HEK293T cells. HEK293T ELG1-luciferase reporter, luminescence, 16 h; DNA damage induced by 5-fluorouridine. Potency, µM (highest dose often 46.1 µM), hits mostly inhibitors. hit rate 2.3% among 330,000; also: nearly all actives have a fitted effect of over 55% in size
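Reporter activity after DNA damage by 5-fluorouridine is monitored. Compound-treated cells incubate 16 hr at 37 °C, then ONE-Glo is added for 30 min before luminescence reading.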
IL1B secr inh: blocks inflammasome-driven IL-1 beta release. THP-1 LPS/ATP IL-1B secretion, AlphaLISA, 16 h; active compounds read low. activity change, % at 57.5 µM. hit rate 4.7% among 360,000; in the data active = activity change below about -50%; inconclusive = mostly about -30% to -49%
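Secreted IL-1B measured by AlphaLISA bead assay after 16 h compound exposure of THP-1 cells; compounds (final up to 57.5 uM) added 1 h before LPS (250 ng/mL) and ATP (1.25 mM) stimulation; lower signal means less secretion.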
DT40 TDP1 CPT: growth inhibition of DT40 Tdp1-/-;hTDP1 cells with camptothecin (screen for TDP1 inhibitors). chicken DT40 Tdp1-/-;hTDP1 cells + 20 nM CPT, ATP luminescence, 48 h. Potency, µM (doses to about 46.2 µM), hits mostly inhibitors. hit rate 12% among 420,000. AID 686979; also: nearly all actives have a fitted effect of over 55% in size
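Chicken DT40 Tdp1-/- cells stably complemented with human TDP1 were seeded at 400 cells/well in medium containing 20 nM camptothecin, exposed to pin-transferred compounds, and grown at 37 °C for at least 48 hr. Viability was read as ATP luminescence.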
HT1080 IDH1KD tx: toxicity to HT-1080 IDH1 knockdown cells (counter line) | hit rate 2% among 360,000 | Potency, µM (top dose mostly 46.1 µM), hits mostly cytotoxic | HT-1080 IDH1 knockdown viability, ATP luminescence, 48 h
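After a 2 h attachment period, IDH1KD HT-1080 cells took pin-transferred compound for 48 h at 37 °C; ATP-based luminescence after 10 min room-temperature reagent incubation reported viability.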
HT1080NT lethal: kills 2HG-producing HT-1080-NT fibrosarcoma cells. HT-1080-NT fibrosarcoma viability, CellTiter-Glo ATP luminescence, 48 h. Potency, µM (doses to about 46.1 µM), usual class: cytotoxic. hit rate 1.6% among 360,000. AID 686970;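 also: NT is the 2HG producing partner of a matched IDH1 knockdown line; nearly all actives have a fitted effect of over 55% in size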
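Toxicity toward the 2HG-producing NT line was scored as %Activity, normalised to DMSO and no-cell wells, from CellTiter-Glo luminescence after 48 hours' treatment.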
TDP1 cell noCPT: qHTS for Inhibitors of human tyrosyl-DNA phosphodiesterase 1 (TDP1): qHTS in cells in absence of CPT | DT40 Tdp1-/- hTDP1 cells, no CPT, ATP luminescence, 48 h | Potency, µM (doses to about 46.2 µM), hits mostly inhibitors | hit rate 15% among 420,000; also: nearly all actives have a fitted effect of over 55% in size
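Seeded 400 DT40-hTDP1 cells/well (vehicle DMSO, no 20 nM CPT); pinned compounds; ≥48 hr at 37 °C; CellTiter-Glo luminescence as viability measure.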
A number is an active result; 0 = inactive; ? = inconclusive; - = no result shown; [ ] = dose if it differs, or a comment. Hits are enriched below; roughly 19% of the tested compounds scored in any of these assays. Unless noted, calls follow the shape of the dose curve; as a rule, active = well fitted curve in the direction sought with a large enough effect; inconclusive = small, poorly fitted or top-dose-only effect, or another doubt; inactive = no such curve, though single readings can be large; an effect the other way counts as inactive or inconclusive.

SMILES	ELG1 repair inh	IL1B secr inh	DT40 TDP1 CPT	HT1080 IDH1KD tx	HT1080NT lethal	TDP1 cell noCPT
COC(=O)C1=C(C)NC(=O)NC1c1ccc(N2CCC(c3ccccc3)=N2)cc1 (stereo not drawn)	?	-69	?	?	0	?
COc1ccc(/C=N/NC(=O)c2ccc(Br)cc2)cc1CN1CCOCC1	0	0	0	0	0	0
CC(C)c1cc(CNC(=O)CC2C(=O)NCCN2CC2CCCCC2)on1 (stereo not drawn)	0	0	0	0	0	0
Cc1ccc(S(=O)(=O)N2CCN(c3nc(-c4cccs4)nc4c3ncn4COC(=O)C(C)(C)C)CC2)cc1	-	-	0	0	0	0
O=C(Nc1cccnc1)c1ccc2ccccc2c1O	?	0	0	0	0	13µM
CNS(=O)(=O)c1cccc2nsnc12	?	0	0	0	0	0.0073µM
CCOC(=O)CCN(c1ccccc1)S(=O)(=O)c1ccc2[nH]c(=O)ccc2c1	-	-	0	-	-	0
CN(C)S(=O)(=O)c1cc(NC(=O)CSc2nn(-c3ccc(Cl)cc3)c(=S)s2)ccc1Cl	?	0	?	?	?	?
CC1N=C(SCC(=O)c2ccc(F)cc2)N2C(C)N=C(SCC(=O)c3ccc(F)cc3)N12 (stereo not drawn)	-	0	4.11µM	0	0	4.11µM
Cc1[nH]c2ccccc2c1C(=O)/C=C\c1ccccc1Cl	?	-101	21µM	?	?	?
CCC(CO)Oc1cc(NCc2cccc(C(F)(F)F)c2)c2ncn(C(C)C)c2c1 (stereo not drawn)	0	0	16.4µM	0	0	?
O=C(c1cccc(Cl)c1)N(Cc1cccc(F)c1)C1CCS(=O)(=O)C1 (stereo not drawn)	-	-	0	-	-	0
CC(C)c1ccc(C(O)P(=O)(OC2CCCCC2)OC2CCCCC2)cc1 (stereo not drawn)	0	-92	?	?	?	?
O=C(NC1CCN(Cc2ccc(Cl)cc2)CC1)c1cn(-c2ccccc2)nc1-c1cccnc1	0	?	16.4µM	0	0[9.24 µM]	?
CCn1c(=O)cc(OCC(=O)N(C)c2cc(Cl)ccc2C)c2ccccc21	-	-	21µM	-	-	23µM
O=C1NC(c2ccccc2O)Nc2ccccc21 (stereo not drawn)	0	0	0	0	0	0
CCc1nc2sc3c(c2c(=O)n1N)CC(C)(C)OC3	0	?	0	0	0	0
CCCCN(C=O)c1c(CC)nc2c(OCCC)cccn12	-	0	0	0	0	?
Cn1cc(CC(=O)NCCN2CCOCC2)c2ccccc21	0	0	0	?	?	?
CCn1c(=O)c2cc(C(=O)Nc3cccc(C(F)(F)F)c3)sc2c2ccccc21	-	-	7.3µM	-	-	9.2µM
COc1ccc(/C(C)=N/NC(=O)c2cccc(S(=O)(=O)N3CCCC3)c2)c(O)c1	?	0	5.17µM	?	?	2.91µM
Cc1sc(-c2cc3ccccc3oc2=O)nc1-c1ccc(Cl)cc1	-	-	0	-	-	0
CN(C(=O)c1ccc(NC(=O)Cc2cccc(NC(=O)C3CCCN(C(=O)CCc4ccccc4)C3)c2)cc1)C1CCCC1 (stereo not drawn)	?	0	29.1µM	0	0	?
CSc1cccc(N2CC(C(=O)N3CCN(S(=O)(=O)c4ccccc4Cl)CC3)CC2=O)c1 (stereo not drawn)	0	0	?	0	0	23.1µM
O=C(Nc1cccc2ccccc12)OC1C=CS(=O)(=O)C1 (stereo not drawn)	0	-	?	?	18µM	21µM
SMILES	ELG1 repair inh	IL1B secr inh	DT40 TDP1 CPT	HT1080 IDH1KD tx	HT1080NT lethal	TDP1 cell noCPT
CCc1ccc(CN2CCCC(CNS(=O)(=O)c3ccc(OC)cc3)C2)cc1 (stereo not drawn)	0	-94	0	0	0	?
COc1ccccc1NC(=S)NCCc1ccc(F)cc1	0	0	0	0	0	?
COc1cccc(CN(C)C(=O)c2cccc(S(=O)(=O)N3CCN(c4ccc(F)cc4)CC3)c2)c1OC	?	?	21µM	0	0	13µM
CC(=O)O[C@]1(C(C)=O)CC[C@H]2[C@@H]3C=CC4=CC(=O)C=C[C@]4(C)[C@H]3CC[C@@]21C	0	0	?	0	0	14.6µM
CCCCCCCCCCCCN1[C@@H](CC(C)=O)c2cc(C(F)(F)F)ccc2S1(=O)=O	-	0	?	0	0	?
COc1ccccc1-c1noc2ncnc(Nc3cccc(C)c3C)c12	0	0	?	0	0	?
O=c1[nH]c2cc3c(cc2cc1CN(Cc1ccccc1)Cc1nnnn1Cc1ccco1)OCCO3	?	-59.2	?	?	0	?
